Sampled rows, rich in hits. Any-hit rate of the full collection: about 5.7%.
ClpP mod: qHTS Assay for Activators of ClpP | ATP-dependent Clp protease proteolytic subunit (Bacillus subtilis (strain 168)), P80244 | purified B. subtilis ClpP, FRET peptide cleavage, 20 min | Potency, µM (highest dose often 57.5 µM), for inactives: at the highest dose activity change, negative = active | hit rate 1.9% among 340,000 | AID 651965, 2013; active = well fitted falling curve with a large enough effect; inconclusive = small, poorly fitted or top-dose-only effect; inactive = no such curve, though single readings can be large or run the other way; note: potency is the fitted concentration of half-maximal effect; the source files actives as falling curves though it sought activators and does not explain the sign; nearly all actives have a fitted effect of over 65% in size
Target sequence (P80244 whole entry, looked up): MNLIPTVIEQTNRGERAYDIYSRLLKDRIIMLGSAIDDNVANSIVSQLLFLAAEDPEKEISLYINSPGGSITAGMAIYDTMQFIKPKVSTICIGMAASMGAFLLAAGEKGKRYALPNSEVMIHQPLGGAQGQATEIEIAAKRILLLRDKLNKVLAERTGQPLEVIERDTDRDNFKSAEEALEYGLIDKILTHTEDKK
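Buffer: 100 mM Tris/HCl pH8, 100 mM KCl, 0.05% low protease BSA, 2.5% glycerol, 0.01% Tween-20. ClpP 10 microg/mL final; 20 min RT; delta FRET normalized to ADEP and DMSO controls.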
DRD3 agonist: D3 dopamine receptor (human) agonism | hit rate 0.58% among 410,000 | P35462 | D3R DiscoveRx beta-arrestin cells, luminescence, 90 min | AID 652048 | max activation, %; in the data active = max activation above about 30%; note: 0% is about no effect
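Agonist mode: compounds and dopamine controls were applied to plated cells for 90 min at 37 degrees C after an overnight attachment at 1500 cells/well. Luminescent read-out followed 30 - 60 minutes at room temperature with DiscoveRx detection reagent.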
GLP-1R agonist: GLP-1 receptor (human) agonism; hit rate 0.007% among 380,000; Potency, µM (top dose mostly 45.6 µM), inactives show at the top dose activation, usual class: activators; HEK293 GLP-1R CRE-luciferase, luminescence, 4-6 h; cells express a hypersensitive GLP-1R form; P43220; note: potency is the fitted concentration of half-maximal effect; % of control where 0% means no effect
Target sequence (P43220 whole entry, looked up): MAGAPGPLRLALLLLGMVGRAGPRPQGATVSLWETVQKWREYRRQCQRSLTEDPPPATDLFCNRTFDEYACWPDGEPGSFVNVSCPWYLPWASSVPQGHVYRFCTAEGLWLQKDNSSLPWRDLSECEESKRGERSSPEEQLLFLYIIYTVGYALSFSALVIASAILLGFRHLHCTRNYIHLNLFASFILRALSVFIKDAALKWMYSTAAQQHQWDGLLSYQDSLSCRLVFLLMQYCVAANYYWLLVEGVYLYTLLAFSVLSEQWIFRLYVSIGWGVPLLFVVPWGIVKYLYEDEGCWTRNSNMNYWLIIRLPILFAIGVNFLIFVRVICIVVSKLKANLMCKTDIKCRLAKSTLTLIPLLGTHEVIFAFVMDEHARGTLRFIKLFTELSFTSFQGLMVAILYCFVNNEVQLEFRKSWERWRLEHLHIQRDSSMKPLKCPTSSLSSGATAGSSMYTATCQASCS
GLP1R cytotox: cytotoxicity counter-screen for GLP-1 receptor inverse agonists. HEK293 cAMP-luciferase reporter cells, luminescence, 24 h. Potency, µM (top dose mostly 38.3 µM), for inactives: at the highest dose activity change, negative = inhibition, actives largely listed as inhibitors. hit rate 0.13% among 410,000. AID 624418;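 note: loss of luciferase light is scored as toxicity; potency is the fitted concentration of half-maximal effect; % is set by controls: 0 for no effect and ±100 for the full control effect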
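Step one: seed cells (200 cells/uL, DMEM with 10% Nu serum, 1% pen-strep). Step two: 12-hour incubation at 37 deg C. Step three: pin 23 nL compound, incubate 24 hr. Step four: add luciferase reagent, read luminescence 12 min later.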
D3 antag: blocks the human D3 dopamine receptor. P35462. D3R cells, DiscoveRx beta-arrestin luminescence, antagonist mode; hits give low values. max response, negative = inhibition, %. hit rate 2.5% among 360,000. AID 652054; in the data active = max response below about -50%; inconclusive = no clear call, values can overlap the other calls; note: % is set by controls: 0 for no effect and ±100 for the full control effect
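Cells plated overnight at 1500 cells/well, then exposed to library compounds with dopamine controls for 90 minutes at 37 degrees C. DiscoveRx reagent added for 30–60 minutes at room temperature; luminescence read, quantitative HTS format.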
GLP-1R inv ag: acts as inverse agonist at human GLP-1 receptor; P43220; HEK293 GLP-1R CRE-luciferase, luminescence, 24 h; GLP-1R form is constitutively active; Potency, µM (highest dose often 38.3 µM), for inactives: at the top dose activity change, negative = inhibition, most hits filed as inhibitors; hit rate 1.6% among 410,000; note: potency is the fitted concentration of half-maximal effect; % is set by controls: 0 for no effect and ±100 for the full control effect; nearly all actives have a fitted effect of over 55% in size
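Readout was luciferase luminescence, measured 12 min after detection reagent at room temperature. Beforehand, GLP-1R reporter HEK293 cells had sat 12 h, then received compounds for 24 hr at 37 deg C.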
* = called active by the depositor; ? = inconclusive; · = no result given; [ ] = dose if it differs, or a comment. Unless noted, calls come from the whole dose curve; as a rule, active = well fitted curve in the direction sought with a large enough effect; inconclusive = small, poorly fitted or top-dose-only effect, or another doubt; inactive = no such curve, though single readings can be large; an effect the other way counts as inactive or inconclusive.

SMILES	ClpP mod	DRD3 agonist	GLP-1R agonist	GLP1R cytotox	D3 antag	GLP-1R inv ag
CC12CCC(C(=O)NNc3ccc([N+](=O)[O-])cc3)(CC1=O)C2(C)C (stereo unspecified)	-2%	0	-8%	10%	-8	8.9µM*
CC1(Oc2cccc(C#N)c2)CCN(Cc2ccccc2OC(F)F)C1 (stereo unspecified)	-2%	-10	-2%	-3%	-89*	?
Cc1ccc2c(c1)C(=O)CC1(CCCCCC1)O2	?	-73	-2%	15%	-115*	18%
CN(CCCNC(=O)c1ccc(/C=N/O)nc1)CCCN(C)Cc1ccccc1	-2%	-9	-12%	?	-28	?
CCn1c(CCCOc2ccc(Cl)cc2Cl)nnc1SCC(=O)Nc1cc(F)ccc1C	-1%	14	11%	-27%	34	11µM*
O=C(CCS(=O)(=O)c1ccc(Br)s1)Nc1cc(C(F)(F)F)cc(C(F)(F)F)c1	1%	2	·	?	·	?
CCN(CCN(C)C)C(=O)C1CCN(S(=O)(=O)c2c(C)noc2/C=C/c2ccccc2F)CC1	2%	-2	4%	?	-54*	?
Cc1cc2n(n1)C(c1ccc3c(c1)OCO3)Nc1c(C)cccc1-2 (stereo unspecified)	-2%	1	-3%	-3%	32	-12%
COc1ccc(Cl)cc1C(=O)NCc1nc(-c2cccc(C)c2)no1	-4%	-11	·	-12%	·	-24%
COCCCNc1oc(-c2ccc(COc3ccc(Cl)cc3)o2)nc1C#N	32µM*	3	·	-11%	·	-25%
COc1ccc(OC)c(S(=O)(=O)Nc2ccc3c(c2)OCCO3)c1	-6%	6	0%	3%	-9	?
NC(CS)C(=O)O (stereo unspecified)	0%	-3	-7%	·	·	·
O=C(C[C@H]1C[C@H](C(=O)N2CCOCC2)[C@@]2(CCC3CCCC3)c3[nH]c4cc(-c5ccco5)ccc4c3CCN2C1=O)NCCC1=CCCCC1	4%	-9	-1%	-15%	-15	10µM*
COC(=O)C[C@H]1c2cc(F)ccc2S(=O)(=O)N1C1CC1	0%	·	·	·	·	·
COc1ccc(-c2cc(C(F)(F)F)nc(NCCc3ccccc3)n2)cc1	4%	-15	0%	25%	·	3.2µM*
CNC(=O)c1ccccc1Sc1ccc2c(/C=C/c3ccccn3)n[nH]c2c1	·	6	14%	·	·	·
Cc1cc(C)c(NC(=O)Cn2c(=O)oc3cc(S(=O)(=O)N4CCCCCC4)ccc32)c(C)c1	1%	-10	·	-4%	·	?
NS(=O)(=O)c1ccc(N=Nc2ccc(=O)[nH]c2O)cc1	-4%	-16	9%	?	-102*	7%
CCOC(=O)c1[nH]c2ccc(OCC)cc2c1NC(=O)CN1CCN(c2ccccc2)CC1	?	-1	2%	-3%	18	2%
COc1cc(OC)cc(C(=O)Nc2nc(CC(=O)NCc3ccccc3OC)cs2)c1	2%	-8	-14%	?	19	10µM*
Cc1ccc(C(=O)N(Cc2nc3ccccc3c(=O)[nH]2)C2CCCC2)cc1	·	-1	-10%	-22%	-4	?
COc1ccc(C(=O)C(=O)N2CCN(c3ccc(C)cc3)CC2)cc1OC	0%	8	·	3%	3	13%
CNc1ccc(-c2cccc(C(C)=O)c2)cn1	-10%	-6	3%	-3%	-11	-2%
O=C(Nc1ccccc1-c1ccccc1)C12CC3CC(CC(C3)C1)C2	-2%	-7	2%	1%	-3	2µM*
O=c1c2[nH]c3ccccc3c2ncn1Cc1ccccn1	28µM*	9	0%	2%	-9	12%
SMILES	ClpP mod	DRD3 agonist	GLP-1R agonist	GLP1R cytotox	D3 antag	GLP-1R inv ag
COC(=O)c1cc2c(ccn2-c2ccc(F)cc2)n1Cc1cccc(OC)c1	28µM*	-6	-9%	14%	8	-3%
O=C(Nc1nc2ccc(Cl)cc2s1)c1cccc(N2C(=O)CCC2=O)c1	35µM*	-17	2%	11%	-11	26%
O=C(NNC1=Nc2cccc3cccc1c23)c1ccc(Br)cc1	·	-12	4%	-1%	-97*	0%
O=C(c1ccc(=O)[nH]c1)N1CCN(S(=O)(=O)c2cc(C(F)(F)F)ccc2Cl)CC1	-1%	-6	1%	10%	-19	-31%
COc1nc(-c2ccccc2)ccc1-c1noc(-c2cccnc2)n1	-21%	3	3%	5%	19	0%
CC(=O)NN1C(=O)/C(=C\c2ccc(Br)o2)SC1=S	1%	-4	-7%	?	-59*	18%
CCOc1ccc2nc(C)cc(C(=O)O)c2c1	3.2µM*	-1	-2%	4%	-11	-2%
O=C(c1cc2ccc3cccnc3c2[nH]1)N1CCCCC1	-3%	-13	·	4%	·	6.3µM*
COc1cccc(N2CC(NC(=O)c3ccc4c(c3)OCO4)CC2=O)c1 (stereo unspecified)	-22%	1	·	0%	·	12%
Cc1ccc(C)n1-c1nnc(N2CCCC(C(=O)Nc3ccc(C(C)C)cc3)C2)s1 (stereo unspecified)	2%	-18	·	-10%	·	?
Cn1c(=O)n(-c2ccc(C(C)(C)C#N)cc2)c2c3cc(-c4cnc5ccccc5c4)ccc3ncc21	4%[115 µM]	·	·	·	·	·
CC1=C(C)/C(=N\OS(=O)(=O)c2ccc(C)cc2)C=CC1=O	-1%	-3	-36%	-13%	-104*	?
O=C/C=C/c1c(-c2ccccc2)cc2oc3ccccc3cc1-2	·	-7	0%	-22%	-66*	31%

Source: PubChem
